Laboratory results taken from PubChem BioAssay (NCATS).
Inconclusive results are not listed. Activity calls are given as the source filed them. The call rests on the fitted dose curve; in most records, active means well fitted inhibition curve with a large enough effect; inconclusive means small, poorly fitted or top-dose-only effect; inactive means flat fitted curve, though single readings scatter.

Experiment: BET inhibitor-based combinations targeting novel dependencies in MECOM-rearranged (r) AML: AML-194 cell line (AID 2202237; further: nearly all actives have a fitted effect of over 40% in size)
Conditions: AML-194 (MECOM-r AML) viability, CellTiter-Glo, 48 h; series mostly up to 46 µM
How it was run: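 A 48 hr incubation preceded viability reading by CellTiter-Glo, with 15 min room-temperature development. Dose series had 11 points; normalization used DMSO and empty wells; AUC was computed and mean-centered per line as Z-AUC.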
Potency means the concentration at half of the fitted maximal effect.

Structure (SMILES)	Potency
CC(=O)O[C@@]12CO[C@@H]1C[C@H](O)[C@@]1(C)C(=O)[C@H](O)C3=C(C)[C@@H](O)C[C@@](O)([C@@H](OC(=O)c4ccccc4)[C@H]21)C3(C)C	23.5 µM (active)
C/C(=C\c1csc(C)n1)[C@@H]1C[C@@H]2O[C@]2(C)CCC[C@H](C)[C@H](O)[C@@H](C)C(=O)C(C)(C)[C@@H](O)CC(=O)O1	0.0118 µM (active)
CCCCCCC(C)(C)c1cc(O)c2c(c1)OC(C)(C)C1CC=C(CO)C[C@H]21 (stereo partly specified)	23.5 µM (active)
CC1(C)C(=O)N(c2ccc(C#N)c(C(F)(F)F)c2)C(=S)N1Cc1ccc(-c2cn[nH]n2)cc1	20.9 µM (active)
CC(=O)OC[C@H]1O[C@@H]([S-])[C@H](OC(C)=O)[C@@H](OC(C)=O)[C@@H]1OC(C)=O.CC[PH+](CC)CC.[Au]	2.95 µM (active)
COc1cc([C@@H]2c3cc4c(cc3[C@@H](O)C3COC(=O)C32)OCO4)cc(OC)c1O (stereo partly specified)	0.332 µM (active)
COc1cc(C(=O)N2CC[C@@H](O)[C@@H](N)C2)cc2nc(-c3cc4ccccc4n3CC3CC3)n(C)c12	inactive
CC(C)CC(N(C)C)C1(c2ccc(Cl)cc2)CCC1 (stereo unspecified)	inactive
O=P1(NCCCl)OCCCN1CCCl (stereo unspecified)	inactive
Cc1[nH]ncc1-c1cc2nc([C@@H]3CC4CCN3CC4)[nH]c(=O)c2s1	9.34 µM (active)
O=S(=O)(F)Cc1ccccc1	inactive
